About 2,400 (0.69%) of roughly 350,000 compounds were called active. Cut-off read from the data, not from the text of the source: active = inhibition above about 41%; inconclusive = no clear call, values can overlap the other calls; inactive = below that. This excerpt belongs to a sample that is enriched for actives.
Assay: blockers of LMP1-induced NF-kB reporter signal – cell-based, luminescence, single point, primary screen (AID 504558);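 note: 0% = neutral control wells and 100% = reference inhibitor control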
Conditions: LMP1-induced NF-kappaB luciferase reporter cells, at 12.5 µM, hits give high values

inhibition, inactive:
O=C(CSCc1ccccc1)N1CCc2ccccc21 -29.9%
Cn1nccc1C(=O)NC1CCCc2c1cnn2-c1ccccc1F (stereo not given) 28.4%
O[C@H]1C[C@H](c2ccc(Cl)cc2)N(Cc2cccs2)C[C@@H]1n1cc(C2CC2)nn1 1.65%
O=C(CSc1ncnc2sccc12)NC1CCS(=O)(=O)C1 (stereo not given) 5.19%
Cc1c(Cl)cnc(NC(=O)COC(=O)C2CCCC2)c1Cl -6.23%
CC(C)CC1C(=O)N(Cc2cn(CC3CCCCC3)nn2)CCS(=O)(=O)N1Cc1ccc(-c2ccc(Cl)cc2)cc1 (stereo not given) 5.31%
Cc1ccccc1-c1ccc2c(c1)O[C@@H](CN(C)Cc1ccc(C(=O)O)cc1)[C@@H](C)CN([C@H](C)CO)S2(=O)=O 1.79%
COc1ccc(/C=C2\CCc3ccccc3C2=O)c(OC)c1OC -2.98%
COc1ccc(CCN=C2SCC(=O)N2Cc2ccccc2)cc1OC 6.74%
O=C(OCc1ccccc1)N1CCC2CC1c1ccc(-c3ccc4c(c3)OCO4)cc12 (stereo not given) -5.51%
CC(=O)NNC(=O)c1csc(Cc2c(Cl)sc3ccc(Cl)cc23)n1 8.06%
CCOc1cc(/C=N/NC(=O)c2ccncc2)cc(Br)c1O -1.49%
Cc1ccccc1C(=O)NC(=S)NC1CC1 2.37%
NC(CSC(c1ccccc1)(c1ccccc1)c1ccc(-c2ccccc2)cc1)C(=O)O (stereo not given) -1.87%
CCCCCCN1C[C@@H](O)[C@H](n2cc(COC(=O)c3ccccc3)nn2)C[C@@H]1c1ccc(Cl)cc1 1.86%
COc1cccc(NC(=O)Nc2ccc(F)cc2)c1 -3.33%
COc1ncnc2c1ncn2CCCNCCN1CCOCC1 -1.37%
Cc1ccsc1C(=O)OCC(=O)Nc1cccc(F)c1 -4.47%
CCN(CC)C(=O)C1=C(C)N(Cc2ccccc2)C(=O)C(CC(=O)NC(c2ccccc2)c2ccccc2)C1 (stereo not given) 2.92%
CC1(C)CC(=O)C=C(N2CCOCC2)C1 7.14%
C[C@H](CO)N1C[C@H](C)[C@H](CN(C)C(=O)Nc2ccc3c(c2)OCO3)Oc2ncc(Br)cc2C1=O -7.49%
Cc1cccc(N(CC(=O)N2CCCC2)S(C)(=O)=O)c1C -6.4%
CC(C)c1cc(C(=O)NC2CCCCCC2)c2ccccc2n1 -2.77%
CN1OC[C@@H]2CN[C@H](c3ccc(-c4ccccc4)cc3)C[C@@H]21 -14.4%
C/C(=N\OCC(=O)O)c1ccc(Cl)cc1 -9.17%
O=C(CSc1ccc(-c2ccco2)nn1)NCc1ccc2c(c1)OCO2 -3.64%
CCCc1ccc(S(=O)(=O)N2CCN(C(=O)c3cc(C)on3)CC2)cc1 -4.88%
C[C@@H]1CN([C@@H](C)CO)C(=O)c2cc(Br)cnc2O[C@H]1CN(C)Cc1ccc(-c2ccccc2)cc1 -10.5%
CC(C)C1CCN(C(=O)C2CCC(=O)N(C3CCCCCC3)C2)CC1 (stereo not given) -25.4%
C[C@H]1CN([C@@H](C)CO)C(=O)CCCn2nncc2CO[C@@H]1CN(C)Cc1ccc(Oc2ccccc2)cc1 8.56%
O=C(O)CCCCCNc1ncnc2ccc(Br)cc12 3.15%
O=C1[C@H]2[C@@H](c3ccc(C(F)(F)F)cc3)N[C@]3(CCCN(Cc4ccc(Br)cc4)C3=O)[C@H]2C(=O)N1Cc1ccccc1 -24.7%
O=NN(CCCl)C(=O)NCCc1cccc[n+]1[O-] 1.36%
CC(C)=CCc1c(O)c(CC=C(C)C)c2occ(-c3ccc(O)cc3)c(=O)c2c1O -4.63%
Cc1nc(SCc2ccc(F)cc2)c([N+](=O)[O-])[nH]1 2.2%
O=C(Nc1ccc(N2CCN(C(=O)c3cccs3)CC2)cc1)c1cccnc1Cl 6.16%
C[C@H]1CN([C@@H](C)CO)C(=O)c2cc(Br)cnc2O[C@H]1CN(C)S(=O)(=O)c1cccs1 -1.05%
CCC(C)NC(=O)C1c2ccccc2C(=O)N1Cc1ccccc1 (stereo not given) 30.9%
CC1CN(C(=O)c2cccc(NS(=O)(=O)c3ccc(Br)cc3)c2)CC(C)O1 (stereo not given) 0.834%
COc1ccc(C(=O)Nc2cccc(/C=C(/CCC(=O)O)c3nc4ccccc4s3)c2)cc1 -6.71%
COc1ccc(NC(=O)C/C(C)=N/NC(=O)c2cnccn2)cc1Cl 0.411%
Cc1cccc(C)c1NC(=S)N1CCCCCC1 23.1%
Cc1ccc(NC(=O)Cn2sc3ccccc3c2=O)cc1 0.665%

inhibition, active:
CN(CCO)c1ccc(/C=N/Nc2nncc3ccccc23)cc1 45.7%
CSCCC(NC(=O)c1ccco1)C(=O)OCC(=O)Nc1ncc(Cl)c(C)c1Cl (stereo not given) 59.5%
Cc1cccc(-n2ncc(Cl)c(Cl)c2=O)c1 52.4%
COc1cccc(/C=C/c2ccc3ccccc3n2)c1OC(C)=O 56.9%
O=C(O)CCCc1ccccc1 65.7%
CCOC(=O)c1cnc(-n2nc(C)cc2C)nc1NNc1cc(C)nc(-c2ccccc2)n1 73.6%
CCc1nnc(NC(=O)c2cc(S(=O)(=O)N3CCN(CC)CC3)ccc2Cl)s1 68.4%
COC(=O)c1sc(NC(=O)c2ccc(OC)cc2OC)nc1C 56.8%
CC(C)(C)Nc1nc(-c2ccccn2)nc2ccccc12 45.7%
COc1ccc(CNc2ncnc3ccccc23)cc1 41.7%
CC(=O)CC[C@@H](C)O[C@@H]1OC(C)[C@H](O)CC1O (stereo not given in full) 85.2%
COc1ccc(-c2cc(C(=O)N3CCN(Cc4ccc5c(c4)OCO5)CC3)on2)cc1OC 60.2%
